PV pol inh: inhibitors of poliovirus RNA polymerase binding and polymerization | poliovirus polymerase elongation, fluorescence polarization; hits give low values | % elongation, % (compound at 16.7 µg/mL) | AID 588519 | P03300 | 150,000 compounds, 0.66% hits; in the data active means % elongation below about 90%
MenB inh: Mtb MenB enzyme inhibition | P9WNP5 | MenB enzyme assay, absorbance read-out | inhibition, % (test concentration not listed) | 100,000 compounds, 0.43% hits; in the data active means inhibition above about 21%, passing the limit was not always enough
Target sequence (P9WNP5 whole entry, looked up): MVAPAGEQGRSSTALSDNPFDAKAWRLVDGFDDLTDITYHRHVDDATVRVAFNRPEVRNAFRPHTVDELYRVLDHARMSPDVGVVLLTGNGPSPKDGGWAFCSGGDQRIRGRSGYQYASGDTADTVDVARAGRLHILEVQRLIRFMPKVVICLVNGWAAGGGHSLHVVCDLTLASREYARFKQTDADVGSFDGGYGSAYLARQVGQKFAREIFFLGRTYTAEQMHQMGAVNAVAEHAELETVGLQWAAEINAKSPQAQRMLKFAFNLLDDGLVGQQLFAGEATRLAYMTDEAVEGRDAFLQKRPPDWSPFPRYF
Mtb MbtI inh: blocks the Mycobacterium tuberculosis siderophore enzyme MbtI. 100,000 compounds, 0.89% hits. P9WFX0. purified MbtI enzyme, fluorescence intensity read-out. inhibition, % (test concentration not listed); in the data active means inhibition mostly above about 56%, no sharp cut-off; inactive means mostly below about 77%
AID504770: E. coli YBA685 growth inhibition, screen for V. cholerae RctB inhibitors | 130,000 compounds, 0.27% hits | z-score (concentration not given with the values) | AID 504770 | E. coli YBA685 rctB-dependent plasmid, OD600 growth, 3 h; hits give low values; in the data active means z-score below about -2, passing the limit was not always enough
Large screens that a line does not name were inactive; ! = not active in a repeat. The list is not random: actives were taken first. Their share in the collection is about 1.4%.

CCN(CC(=O)Nc1ccccc1)c1ccccc1	none
Cc1ccc(O)c(C(=O)c2cnn3c(=S)[nH]nc3c2)c1	PV pol inh 71.0
Cc1ccc(OC(=O)c2cccnc2)cc1	MenB inh 51.9
CCOc1ccc(N2C(=O)CC(NCCNC(=O)c3ccc(Cl)cc3)C2=O)cc1 (configuration not stated)	MenB inh 27
N#Cc1c(Nc2ccccc2)s[nH]c1=O	AID504770 -2.6
Cc1nc2ccc(N=Cc3ccc(Br)cc3)cc2s1	AID504770 -2.4
CCOc1cc(C(=O)O)c(N)cc1OC	PV pol inh 87
CN1C(=O)NC(=O)/C(=C/c2ccc(F)cc2)C1=O	none
Cc1cc(C(=O)COC(=O)c2ccc3c(c2)NC(=O)CS3)c(C)n1Cc1cccs1	none
C=CCn1c(Cc2ccc(OC)c(Cl)c2)n[nH]c1=S	Mtb MbtI inh 91
N#Cc1c(-c2ccccc2)no[n+]1[O-]	PV pol inh 93 (no result: AID504770)
CC(=O)Nc1nc(-c2ccccc2)[n+](-c2ccccc2)s1	none (no result: PV pol inh, MenB inh, Mtb MbtI inh)
CC(C)(C)C1=Nn2c(nnc2-c2ccccc2)SC1	Mtb MbtI inh 64.5
Cc1cc(NC(=O)C2C3C(=O)N(CCC(C)C)C(C(=O)NC(C)(C)C)C34C=CC2(C)O4)no1 (configuration not stated)	none
CCCNC(=O)CSc1nnc(C)o1	none
COc1ccc(-c2cn3c(n2)sc2cc(C(=O)NCCCN4CCCCCC4)ccc23)cc1	none (no result: MenB inh, Mtb MbtI inh, AID504770)
Cc1cccc(-c2nsc(SCC(=O)N3CCCCC3)n2)c1	none
CC1CCC[S+](c2cc(O)ccc2O)C1 (configuration not stated)	Mtb MbtI inh 101
CCOC(=O)c1sc(NC(=O)C2CC(=O)N(c3ccccc3)C2)c(C#N)c1C (configuration not stated)	none
CN(C)C(=O)CSc1nc2cc(Cl)ccc2o1	none (no result: PV pol inh)
COC(=O)c1ccc(C(=O)OC)c(NC(=O)c2cc3nc(-c4ccc(C)cc4)cc(C(F)(F)F)n3n2)c1	none (no result: MenB inh, Mtb MbtI inh, AID504770)
CC(C)CN(CC(C)C)C(=O)C1CCCCC1C(=O)O (configuration not stated)	MenB inh 30.3
O=C1c2cccnc2C(=O)N1Cc1ccc(S(=O)(=O)N2CCCCC2)cc1	none
O=C(COC(=O)/C=C/c1ccco1)Nc1ccc(F)cc1F	none (no result: MenB inh)
COc1cc(C2CC(=O)N3CN(Cc4ccccc4)CSC3=C2C#N)cc(Br)c1O (configuration not stated)	none
Cc1csc(=O)n1CC(=O)Nc1ccccc1	none
CCN(CC(=O)NCc1ccc(Cl)cc1)CN1C(=O)C2CC=CCC2C1=O (configuration not stated)	none
Cc1ccccc1-c1nc(-c2ccc(NC(=O)c3cccnc3)cc2)no1	none (no result: PV pol inh, MenB inh, Mtb MbtI inh)
Cn1c2c(c(=O)n(C)c1=O)C(c1ccccc1)C(C#N)=C(N)O2 (configuration not stated)	PV pol inh 85 (no result: Mtb MbtI inh)
O=C(O)CC1=C(c2ccc(Cl)cc2)CCC1=O	none (no result: Mtb MbtI inh)
Cc1ccc(OCc2nn3c(C(C)(C)C)nnc3s2)cc1	none
Cn1cnc(S(=O)(=O)N(Cc2ccccc2)Cc2ccccc2N2CCC(C(=O)O)CC2)c1	PV pol inh 86
CCN1CSC(=S)N(Cc2ccccc2)C1	AID504770 -2.85
CC(C)n1c2ccccc2c2n[nH]c(=S)nc21	none
Nn1cnn(CC(=O)Nc2nccs2)c1=S	PV pol inh 74 (no result: Mtb MbtI inh)
O=C(N1CCC(O)(c2cccnc2)CC1)C12CC3CC(CC(C3)C1)C2	MenB inh 25
COc1ccc(-c2csc(=Nc3cc(C(=O)O)ccc3C)o2)cc1	PV pol inh 86 (no result: Mtb MbtI inh)
CCOc1ccc(C(=O)/C=C/C(=O)Nc2ccc(F)cc2)cc1	none (no result: PV pol inh, MenB inh, Mtb MbtI inh)
NS(=O)(=O)c1ccc(CCNC(=O)CSc2nc3ccc(Cl)cc3o2)cc1	none
Cc1ccccc1-c1ocnc1C(=O)Nc1cccnc1	MenB inh 30
Cc1c(C(=O)Nc2cccc(F)c2)sc2nc(-c3cc4ccccc4oc3=O)[nH]c(=O)c12	PV pol inh 64 (no result: MenB inh, Mtb MbtI inh, AID504770)
COc1ccccc1-n1nnc(C(=O)N2CCCC2)c1N	MenB inh 31
COc1ccc(CNC(=O)c2ccc(N(C)S(C)(=O)=O)cc2)cc1	none
O=C(Nc1nccs1)C1CCN(S(=O)(=O)c2cccnc2)CC1	none (no result: PV pol inh, MenB inh, Mtb MbtI inh)
COC(=O)c1c(-c2cccs2)csc1NC(=O)c1ccc(Br)cc1	PV pol inh 66 (no result: MenB inh, Mtb MbtI inh, AID504770)
CCOC(=O)c1c(C)c(C)c(C)[nH]c1=S	Mtb MbtI inh 91
O=C(N/N=C1\C/C(=N\NC(=O)c2ccncc2)c2ccccc21)c1ccncc1	PV pol inh 87.0
O=C(CSc1nnc(Cc2ccccc2)o1)c1ccccc1	none
N#CCC(=O)NCc1ccccc1	none (no result: MenB inh)
CN(C)C(=O)CSc1nc2cc(S(=O)(=O)N3CCOCC3)ccc2o1	PV pol inh 81, Mtb MbtI inh 87
Cc1cc2nc(-n3nnc4ccccc43)c3ccccc3n2n1	none
O=C1CSC(=S)N1c1cccc(O)c1	AID504770 -3.1 (no result: PV pol inh, MenB inh, Mtb MbtI inh)
CC(C)(C)N1Sc2ccccc2NC1=S	Mtb MbtI inh 90!
c1ccc(CN2CCCC(c3ccccc3)C2)cc1 (configuration not stated)	none (no result: PV pol inh, MenB inh)
COc1ccc(Cn2c(=O)[nH]c3cc(C(=O)N4CCN(c5cccc(OC)c5)CC4)ccc3c2=O)cc1	PV pol inh 73 (no result: MenB inh, Mtb MbtI inh, AID504770)
c1cc2c(cc1CNc1ccc(N3CCCC3)cc1)OCO2	none
O=C(O)C(C(=O)/C=C/c1ccccc1)=C1SCS1	Mtb MbtI inh 88.8
Nc1ccc(C(=O)O)c(O)c1	none

Screening data deposited in PubChem BioAssay by ICCB-Longwood Screening Facility, Harvard Medical School.
